Giardia FBPA inh: qHTS Assay for Inhibitors of Fructose-1,6-bisphosphate Aldolase from Giardia Lamblia | A8B2U2 | purified Giardia FBPA | Potency, µM (doses to about 59.6 µM), most hits filed as inhibitors | 290,000 tested, 0.71% active | AID 2451, 2010; also: nearly all actives have a fitted effect of over 55% in size
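Giardia FBPA (40 nM reagent) was preincubated 10 min at RT with compound (up to 57.5 uM final), then substrate plus GAPDH/TPI/NAD/arsenate coupling system with diaphorase/resazurin was added; resorufin fluorescence (525/598 nm) was read after 20 min.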
NS1 function inh: qHTS Assay for Inhibitors of Influenza NS1 Protein Function; Potency, µM (doses to about 46.1 µM); 270,000 tested, 0.4% active; AID 2326, 2010; calls by dose curve; also: actives are rising curves; nearly all actives have a fitted effect of over 50% in size
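S. cerevisiae expressing influenza A NS1, grown in glucose, washed, then diluted 1:100 into pH 6.0 -URA galactose medium with 23 nl compound. Growth recovery read as OD600; NS1-free strain serves as control.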
Shiga toxin inh: A qHTS for Small Molecule Inhibitors of Shiga Toxin | Vero cells, Shiga toxin protein synthesis inhibition reporter | inhibition, % at 38.7 µM | 290,000 tested, 9.2% active; in the data active = inhibition mostly above about 28%, no sharp cut-off; inactive = mostly below about 43%
CHX counter: Cycloheximide Counterscreen for Small Molecule Inhibitors of Shiga Toxin. cell reporter, cycloheximide protein synthesis inhibition counterscreen. max response, %. 300,000 tested, 12% active. AID 2314, 2010; in the data active = max response mostly above about 13%, no sharp cut-off; inactive = mostly below about 14%; also: read at 38.3 µM for the half of the compounds with a filed dose
LmPK inh: qHTS Assay for Inhibitors of Leishmania Mexicana Pyruvate Kinase (LmPK); Q27686; purified LmPK, Kinase-Glo ATP luminescence, 1 h; Potency, µM (highest dose often 57.5 µM), hits mostly inhibitors; 290,000 tested, 0.37% active
Target sequence (Q27686 whole entry, looked up): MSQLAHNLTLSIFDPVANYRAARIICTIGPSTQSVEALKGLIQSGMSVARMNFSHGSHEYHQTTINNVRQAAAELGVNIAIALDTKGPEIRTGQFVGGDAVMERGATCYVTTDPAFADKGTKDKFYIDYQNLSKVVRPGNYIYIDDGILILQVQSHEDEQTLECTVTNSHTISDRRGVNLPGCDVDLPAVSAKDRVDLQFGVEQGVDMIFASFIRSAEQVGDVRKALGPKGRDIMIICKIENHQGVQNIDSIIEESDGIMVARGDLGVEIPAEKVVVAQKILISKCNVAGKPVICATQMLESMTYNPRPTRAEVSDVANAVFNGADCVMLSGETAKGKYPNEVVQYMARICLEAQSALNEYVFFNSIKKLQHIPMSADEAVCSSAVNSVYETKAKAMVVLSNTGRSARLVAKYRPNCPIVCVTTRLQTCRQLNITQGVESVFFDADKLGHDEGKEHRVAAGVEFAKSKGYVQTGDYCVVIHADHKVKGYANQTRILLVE
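In 50 mM imidazole pH 7.2 with 7 mM MgCl2, LmPK (0.1 nM) turned over PEP (0.5 mM) and ADP (0.1 mM) for 1 h at room temperature. Luciferase read-out of ATP.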
Hits are given with their value; i = inactive; ? = inconclusive; nt = not tested or not shown; + = active, no number; [ ] = dose if it differs, or a comment. Shown are actives, neighbours in structure and some others; about 14% of the full set was active somewhere. Unless noted, calls follow the shape of the dose curve; as a rule, active = well fitted curve in the direction sought with a large enough effect; inconclusive = small, poorly fitted or top-dose-only effect, or another doubt; inactive = no such curve, though single readings can be large; an effect the other way counts as inactive or inconclusive.

SMILES	Giardia FBPA inh	NS1 function inh	Shiga toxin inh	CHX counter	LmPK inh
CN(C)c1ccc(C(=S)NCc2ccco2)cc1	i	i	+	85	i
N#C/C(=C\N1CCNC1=S)C(=O)c1ccc2ccccc2c1	nt	i	nt	nt	nt
Cc1cc(/C=C2\NC(=S)N(C)C2=O)ccc1N1CCCC1	i	i	95	33	i
NC(=O)c1cccnc1Nc1ccccc1Cl	i	i	56.3	29.7	i
CCN(CC)CC(=O)NCc1cc(-c2ccc(OC)cc2)no1	i	i	i	i	i
CC(OC(=O)c1snc(C(=O)NC2CCCCC2)c1N)C(=O)NC(C)(C)C (configuration not stated)	i	i	i	i	i
NC(=O)c1cccc2c3c([nH]c12)CCCC3	i	i	87	36	i
CC(=O)Nc1cccc(OCC(=O)Nc2ccc(F)cc2)c1	i	i	i	15	i
O=C(COC(=O)CCc1nc2ccccc2c(=O)[nH]1)NC1CCS(=O)(=O)C1 (configuration not stated)	i	nt	i	33.8	i
COc1cccc(NC(=O)CC(=O)c2ccccc2)c1	i	i	100.4	58.6	i
O=C(NCC1CCCO1)c1ccc(F)c2ccccc12 (configuration not stated)	i	i	i	i	i
COC(=O)N1C2=C(c3ccccc3[C@@H]1CC(=O)Nc1ccc3ccc4cccc5ccc1c3c45)[C@@H]1C(=O)N(c3ccccc3)C(=O)[C@@H]1[C@H](C)C2	i[12.9 µM]	nt	nt	nt	i[11.5 µM]
C=CCn1cccc(C(=O)Nc2ccc(Cl)cc2)c1=O	i	i	64.0	36.4	i
O=C(Cc1ccc(Cl)c(Cl)c1)NC1CCCCCC1	i	i	78.7	11.9	i
COCCNC(=O)C(c1ccc(C)cc1)N(Cc1ccco1)C(=O)CCC(=O)Nc1ccccn1 (configuration not stated)	i	i	i	i	i
COc1cc(/C=C/C(=O)c2cccs2)cc(OC)c1OC	i	nt	nt	nt	nt
FC(F)(F)c1cnc2c(c1)[nH]c(=S)n2-c1ccc(Cl)cc1	i	i	i	i	i
CCC(=O)c1cc(F)c(N2CCN(CC)CC2)cc1C	i	i	i	i	i
N#Cc1ccc(CSc2nnc(NC(=O)C3CC(=O)N(c4ccc5c(c4)OCCO5)C3)s2)cc1 (configuration not stated)	i	i	i	10.9	i
COc1cccc(CN(C)CC(=O)Nc2c(C)cccc2C(C)C)c1	i	i	i	i	i
Cc1ccc2oc(C(=O)N(C)Cc3ccon3)c(C)c2c1	nt	i	47	54	i
C/C(=N\NC(=O)c1cccnc1)c1ccccc1	i	i	i	13	i
CCCCCCCCCCCCCCCC(=O)OC(CO)CO	i	nt	nt	nt	nt
COC(=O)C(N)Cc1ccc(O)cc1 (configuration not stated)	i	i	i	i	i
COc1nc(NCc2cccnc2)nc(OC)n1	i	i	i	i	i
SMILES	Giardia FBPA inh	NS1 function inh	Shiga toxin inh	CHX counter	LmPK inh
CCOC(=O)C1CCN(Cc2cc(Cl)c3ccccc3c2O)CC1	?	i	i	11.9	i
COc1ccc(OC)c(-n2c(-c3ccc(O)cc3O)n[nH]c2=S)c1	i	i	i	i	8.91µM
COc1ccc(C2=NC(c3ccc(Cl)cc3)C(c3ccc(Cl)cc3)N2C(=O)N2CCNC(=O)C2)c(OC(C)C)c1 (configuration not stated)	i	nt	i	i	nt
Cc1nn(Cc2ccc(F)cc2)c(C)c1NC(=O)c1cc2ncc(Br)cn2n1	i	i	i	i	i
COc1ccc(/C=C(/NC(=O)c2ccccc2)c2nc3ccccc3[nH]2)cc1OC	i	i	i	i	i
Cc1cc(C(F)(F)F)nc(SCCN2CCCCC2)c1C#N	i	i	i	i	i
CCC(=O)Nc1sc(C(=O)Nc2ccccc2F)c(C)c1C(=O)OC	i	i	52	i	i
Cc1ccccc1CSCc1nc(N)nc(Nc2ccccc2C)n1	i	nt	84.8	48.6	i
O=C(Nc1ccc(S(=O)(=O)NCC2CCCO2)cc1)c1ccc(Cl)cc1[N+](=O)[O-] (configuration not stated)	i	i	i	i	i
O=C(O)c1cccc(SSc2cccc(C(=O)O)c2)c1	nt	i	nt	nt	nt
CCOC(=O)c1c(C)[nH]c(N=Nc2cccc(OC)c2)c1C	i	nt	154	58	i
COC(=O)CNc1n[nH]c(=S)[nH]c1=O	?	i	i	i	i
Cc1ccc(CCC(=O)Nc2ccc(N(C)C)cc2)o1	i	i	54	31	i
CCc1[nH]nc(C(=O)N2CCCC(CCC(=O)N3CCN(c4ccccn4)CC3)C2)c1C (configuration not stated)	i	i	i	13	i
O=c1c2ccccc2oc2cc(OCc3cccc(F)c3)cc(O)c12	i	i	i	i	i
Fc1ccccc1C1CCN(Cc2nc(CC3CC3)no2)C1 (configuration not stated)	i	i	75	28	i
COc1ccccc1NC(=O)NNC(=O)c1ccc2ccccc2c1	i	i	i	i	i
Clc1ccccc1C(Nc1cnccn1)Nc1cnccn1	nt	i	nt	nt	nt
O=C(O)c1cccc(COc2ccc3c(c2)CCC3)c1	?	i	i	35	?
COc1ccccc1-c1cc(C(=O)N2CCN(c3ccc(F)cc3)CC2)no1	i	i	i	i	i
Fc1ccc(Nc2nc(N/N=C/c3ccco3)nc(N3CCCCC3)n2)cc1	i	i	i	i	i
O=C(CNCc1cccs1)NC12CC3CC(CC(C3)C1)C2	?	nt	i	13.8	i
Cn1c(=NC(=O)C2CCCCC2)sc2cc([N+](=O)[O-])ccc21	i	nt	99	42	i
Cc1cccc(C(=O)N2CCc3cc(-c4csc(NC(=O)CN5CCCC5)n4)ccc32)c1	i	i	i	i	i
c1ccc(Sc2ncnc3c2oc2ccccc23)cc1	i	i	80.7	32.8	i
SMILES	Giardia FBPA inh	NS1 function inh	Shiga toxin inh	CHX counter	LmPK inh
Cc1csc(NC(=O)c2cccnc2)n1	i	i	i	i	i
COc1ccc(N=Cc2c(O)cc(C)oc2=O)cc1	i	i	i	i	i
CC(=O)N1CCc2c(sc(NC(=O)C3COc4ccccc4O3)c2C(N)=O)C1 (configuration not stated)	nt	i	i	31	i
COc1ccc2oc(C(=O)OCC(=O)N(CCC#N)c3ccccc3)c(C)c2c1	nt	i	i	i	i
COc1ccc(NC(=O)CN2C(=O)NC(c3ccccc3)(c3ccccc3)C2=O)cc1OC	i	i	i	i	i
COc1ccc(C(=O)Nc2ccc(C(=O)Nc3cccnc3)cc2)cc1	i	i	nt	i	i
C=CCn1c(CC(=O)OC)csc1=Nc1ccc(C(C)=O)cc1	i	i	63	33	i
CCc1ccc(/C=C2/SC(=S)N(CCC(=O)Nc3cccnc3)C2=O)cc1	i	i	i	i	i
